Active and inactive are the calls of the source. Unless noted, how the calls were made is not given here.
Experiments:
[1] = resazurin metabolic signal in HepG2 cells – cell-based, resazurin fluorescence, 24 h, PK04 Diversity Set, profiling panel (AID 1172); settings: HepG2 viability, higher = more signal
[2] = budding yeast growth changes without added modifier – OD600, strain BY4716, 24 h, basal condition, primary screen (AID 1173); settings: S. cerevisiae BY4716 growth, OD600, 24 h; higher = more signal, called active from +8 up or from −8 down
[3] = viability profiling in MM1S myeloma cells – cell-based, resazurin fluorescence, basal, 24 h, PK04 Diversity Set, profiling panel (AID 1174); settings: higher = more signal, called active from +8 up or from −8 down;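 further: MM1S multiple myeloma cell line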
[4] = target: Dihydroorotate dehydrogenase (quinone), mitochondrial (Plasmodium falciparum (isolate 3D7)) (UniProt Q08210); assay: inhibition of P. falciparum DHODH – biochemical, C-terminal His tag, absorbance 600 nm, primary screen (AID 1175); settings: PfDHODH enzyme, DCIP absorbance 600 nm; higher = more signal, called active from +8 up or from −8 down;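 further: recombinant parasite enzyme with a five histidine tag at its C terminus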
Sequence of Dihydroorotate dehydrogenase (quinone), mitochondrial (Plasmodium falciparum (isolate 3D7)) (Q08210 whole entry, looked up): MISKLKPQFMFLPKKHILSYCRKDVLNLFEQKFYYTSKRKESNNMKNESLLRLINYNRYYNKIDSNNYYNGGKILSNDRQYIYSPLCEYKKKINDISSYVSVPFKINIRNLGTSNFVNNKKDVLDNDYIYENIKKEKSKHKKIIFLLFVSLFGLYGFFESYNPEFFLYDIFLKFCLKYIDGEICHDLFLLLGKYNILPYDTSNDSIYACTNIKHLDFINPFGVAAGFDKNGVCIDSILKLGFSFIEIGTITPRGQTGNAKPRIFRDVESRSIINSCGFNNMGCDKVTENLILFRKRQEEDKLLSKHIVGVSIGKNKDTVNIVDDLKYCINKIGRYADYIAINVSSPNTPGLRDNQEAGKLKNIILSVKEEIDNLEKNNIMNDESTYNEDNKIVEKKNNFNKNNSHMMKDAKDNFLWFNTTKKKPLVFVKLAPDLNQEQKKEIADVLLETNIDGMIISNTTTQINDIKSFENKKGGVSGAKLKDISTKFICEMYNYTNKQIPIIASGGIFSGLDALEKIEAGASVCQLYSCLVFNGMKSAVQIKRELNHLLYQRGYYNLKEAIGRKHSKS

[5] = inhibition of PAO1 biofilm formation – strain PAO1, LB-PBS medium, absorbance 600 nm, primary screen (AID 1176); settings: P. aeruginosa PAO1 growth/biofilm, A600, 12 h; higher = more signal
[6] = growth modulation of vineyard yeast isolate – strain RM11-1a, OD600, basal, 24 h, primary screen (AID 1177);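 further: cultures grown under basal conditions with no added stressor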; settings: S. cerevisiae RM11-1a growth, OD600, 24 h; higher = more signal, called active from +8 up or from −8 down
[7] = growth of efflux-deficient E. coli DRC39 – strain DRC39, OD650, 24 h, E. coli filamentation inducers, primary screen (AID 1178);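 further: growth measured as culture turbidity by optical density at 650 nm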; settings: E. coli DRC39 acrAB, higher = more signal, called active from +8 up or from −8 down
[8] = growth of efflux-deficient E. coli DRC39 – strain DRC39, OD650, 48 h, E. coli filamentation inducers, primary screen (AID 1179);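 further: screen aims at cell division blockers that make cells filament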; settings: E. coli DRC39 delta-acrAB growth, higher = more signal, called active from +8 up or from −8 down
[9] = viability profiling in RPMI8226 myeloma cells – cell-based, resazurin fluorescence, basal, 24 h, PK04 Diversity Set, profiling panel (AID 1180); settings: higher = more signal;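 further: RPMI8826 multiple myeloma cell line at 5000 cells per well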
[10] = target: E3 ubiquitin-protein ligase XIAP (Homo sapiens) (UniProt P98170); assay: small molecules binding XIAP protein – biophysical, small-molecule microarray, fluorescence 635 nm, primary screen (AID 1181); settings: higher = more signal;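 further: score merges 667 nm emission and signal to noise over triplicate slides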
Sequence of E3 ubiquitin-protein ligase XIAP (Homo sapiens) (P98170 whole entry, looked up, the tested form may be a part): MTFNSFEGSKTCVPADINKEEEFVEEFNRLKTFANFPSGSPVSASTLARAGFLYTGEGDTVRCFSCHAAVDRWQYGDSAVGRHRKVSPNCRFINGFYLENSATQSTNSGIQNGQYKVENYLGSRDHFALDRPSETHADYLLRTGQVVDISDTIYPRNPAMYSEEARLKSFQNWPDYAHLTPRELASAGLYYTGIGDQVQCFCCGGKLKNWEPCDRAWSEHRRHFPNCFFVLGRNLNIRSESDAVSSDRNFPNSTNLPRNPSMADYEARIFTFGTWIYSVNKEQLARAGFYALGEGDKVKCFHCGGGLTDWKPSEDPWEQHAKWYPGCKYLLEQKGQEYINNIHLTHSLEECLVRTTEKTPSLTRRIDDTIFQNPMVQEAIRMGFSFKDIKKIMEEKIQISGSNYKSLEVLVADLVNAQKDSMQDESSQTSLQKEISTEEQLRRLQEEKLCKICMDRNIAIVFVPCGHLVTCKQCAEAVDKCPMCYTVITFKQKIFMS

[11] = system: XIP peptide (Xip251-270) binding; assay: XIP fragment 251-270 binding compounds – biochemical, small-molecule microarray, fluorescence 635/667 nm, 0.1 µg/mL protein, primary screen (AID 1182); settings: fluorescent protein binding, 635 nm, higher = more signal, called active from +8 up or from −8 down
[12] = system: XIP peptide (Xip251-270); assay: compounds binding XIP fragment 251-270 – biochemical, small-molecule microarray, fluorescence 635/667 nm, 0.5 µg/mL protein, primary screen (AID 1183); settings: fluorescence 635 nm, higher = more signal
[13] = blood-stage malaria parasite viability loss – strain 3D7, DAPI fluorescence, 100 nL, primary screen (AID 1184);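 further: parasites grown inside human red blood cells in medium with human serum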; settings: P. falciparum 3D7 growth, 3 d, higher = more signal
[14] = target: Homeobox protein Hox-A13 (Mus musculus) (UniProt Q62424); assay: disruptors of Hoxa13 oligonucleotide interaction – biochemical, fluorescence polarization, labeled oligonucleotide, primary screen (AID 1185); settings: Hoxa13:DNA binding, 15 min, higher = more signal, called active from +8 up or from −8 down
Sequence of Homeobox protein Hox-A13 (Mus musculus) (Q62424 whole entry, looked up): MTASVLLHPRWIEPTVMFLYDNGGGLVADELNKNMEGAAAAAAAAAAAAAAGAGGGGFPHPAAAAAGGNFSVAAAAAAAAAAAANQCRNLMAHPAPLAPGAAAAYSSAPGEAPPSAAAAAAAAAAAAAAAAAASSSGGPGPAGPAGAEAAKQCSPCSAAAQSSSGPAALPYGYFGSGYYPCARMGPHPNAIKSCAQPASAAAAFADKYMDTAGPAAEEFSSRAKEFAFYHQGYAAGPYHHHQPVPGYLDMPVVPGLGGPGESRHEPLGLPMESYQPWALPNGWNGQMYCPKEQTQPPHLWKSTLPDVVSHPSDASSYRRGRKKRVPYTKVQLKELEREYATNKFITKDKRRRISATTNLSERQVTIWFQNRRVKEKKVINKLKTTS

[15] = blockers of DNA damage checkpoint Chk1 activation – imaging, HeLa, hydroxyurea, phospho-Chk1 antibody, percent positive cells, primary screen (AID 1186); settings: hydroxyurea-induced phospho-Chk1 immunofluorescence imaging, higher = more signal
[16] = blockers of DNA damage checkpoint Chk1 activation – imaging, HeLa, hydroxyurea, phospho-Chk1 nuclear intensity, primary screen (AID 1187); settings: hydroxyurea-induced phospho-Chk1 immunofluorescence imaging, higher = more signal

Row | Structure (SMILES) | z-score [1] | z-score [2] | z-score [3] | composite z-score [4] | z-score [5] | z-score [6] | z-score [7] | z-score [8] | z-score [9] | composite z-score [10] | composite z-score [11] | composite z-score [12] | z-score [13] | z-score [14] | z-score [15] | z-score [16]
1 | CC(C)[Si](C#CCCCC#N)(O[C@H](c1ccccc1)c1cn([C@H](C)c2ccccc2)nn1)C(C)C | 0.592 | -1.06 (inactive) | 0.181 (inactive) | 0.31 (inactive) | 0.559 (inactive) | -0.802 (inactive) | -0.708 (inactive) | -0.482 (inactive) | 0.409 | 0.172 | -0.301 (inactive) | 0.415 | -0.133 | -0.445 (inactive) | -0.228 (inactive) | -0.174 (inactive)
2 | COC(=O)C1=CC(CCCO)=CC(C2CC2)N(Cc2cccc(OC(F)(F)F)c2)C=C1C(=O)OC (centres undefined) | 0.588 | -1.76 (inactive) | 0.348 (inactive) | -6.2 (inactive) | 0.034 (inactive) | 0.0808 (inactive) | 1.01 (inactive) | 1.1 (inactive) | 0.693 | -0.22 | 0.737 (inactive) | 0.668 | -1.37 | -7.83 (inactive) | -0.316 (inactive) | -0.0702 (inactive)
3 | C=CCC(OC(C)=O)[C@@H]1[C@@H](N(Cc2cc3ccccc3o2)C(=O)c2cccc3ccccc23)c2cc(OCCCO)ccc2N1C(=O)c1ccc2ccccc2c1 (some centres undefined) | -1.18 | -0.469 (inactive) | -0.581 (inactive) | 0.0769 (inactive) | -0.227 (inactive) | -0.389 (inactive) | -0.423 (inactive) | -0.797 (inactive) | -0.855 | -0.146 | 0.0745 (inactive) | -0.611 | -2.65 | -1.34 (inactive) | -0.328 (inactive) | -0.0311 (inactive)
4 | CC(C)CNC(=O)[C@@]1(C)c2ccccc2C(=O)N(Cc2cc(F)cc(C(F)(F)F)c2)[C@H]1c1ccc(CO)cc1 | -0.201 | -0.3 (inactive) | 0.919 (inactive) | -0.0555 (inactive) | 1.22 (inactive) | -0.167 (inactive) | 0.167 (inactive) | 0.137 (inactive) | 0.489 | -0.208 | 2.74 (inactive) | 0.467 | -0.586 | -3.51 (inactive) | -0.143 (inactive) | 0.0394 (inactive)
5 | CCCCCN1CC=CC23O[C@@H]4C=CCOC(=O)[C@@H]4[C@H]2C(=O)N(CCCCCO)[C@@H]3C1=O (some centres undefined) | 0.773 | -0.284 (inactive) | -0.295 (inactive) | -1.09 (inactive) | 0.441 (inactive) | -0.196 (inactive) | -0.151 (inactive) | -0.352 (inactive) | 0.0715 | -0.244 | 0.213 (inactive) | -0.228 | -0.423 | -3.88 (inactive) | -0.845 (inactive) | -0.498 (inactive)
6 | CC#CCO[Si](C#CCCCCCC)(C(C)C)C(C)C | 0.296 | -9.54 (active) | 0.486 (inactive) | -0.487 (inactive) | 0.501 (inactive) | 0.0606 (inactive) | -0.0081 (inactive) | 0.448 (inactive) | 0.166 | -0.22 | -0.0884 (inactive) | 0.938 | -1.23 | -2 (inactive) | -0.156 (inactive) | 0.0743 (inactive)
7 | COC(=O)[C@@]1(Cc2ccc(OC)cc2)[C@H]2c3cc(C(=O)N4CCCC4)n(CCc4ccc(OC)c(Br)c4)c3C[C@H]2CN1C(=O)c1ccccc1 | -0.142 | 0.775 (inactive) | -0.354 (inactive) | -0.844 (inactive) | 0.0539 (inactive) | -0.101 (inactive) | -0.236 (inactive) | -0.351 (inactive) | 0.282 | 0.312 | -0.0245 (inactive) | -0.879 | -1.17 | -4.39 (inactive) | -0.299 (inactive) | -0.0792 (inactive)
8 | C=CCC(OC(C)=O)[C@@H]1[C@@H](N(Cc2ccc(-c3cccc(C(F)(F)F)c3)o2)C(=O)Cc2ccc(OC)cc2)c2cc(OCCCO)ccc2N1C(=O)c1ccc2ccccc2n1 (some centres undefined) | -0.777 | -0.791 (inactive) | 0.271 (inactive) | -0.0941 (inactive) | -0.817 (inactive) | -0.188 (inactive) | -0.267 (inactive) | -0.446 (inactive) | 0.0494 | 0.36 | -0.155 (inactive) | -0.118 | -2.2 | -2.25 (inactive) | 0.401 (inactive) | 0.966 (inactive)
9 | CCN(CC)c1ccc(N2CC=CC34O[C@@H]5C=CCOC(=O)[C@@H]5[C@H]3C(=O)N(CCO)[C@@H]4C2=O)cc1 (some centres undefined) | 0.534 | -0.0592 (inactive) | 0.762 (inactive) | -0.675 (inactive) | -0.978 (inactive) | 0.964 (inactive) | 1.15 (inactive) | 1.36 (inactive) | 0.828 | 0.147 | -0.228 (inactive) | -1.29 | 0.738 | -4.9 (inactive) | -0.52 (inactive) | -0.456 (inactive)

From PubChem BioAssay
